Measurements taken from PubChem BioAssay.
Activity calls are given as the source filed them. Unless noted, no rule for the calls is given here.

Key:
[1] = anti-His antibody binders, primary screen, artefact control for SMM control protein annotation, biochemical, small-molecule microarray, 635 nm fluorescence (AID 1128); conditions: anti-His Alexa647 antibody binding, higher = more signal;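 also: score merges feature fluorescence with signal-to-noise for each printed compound spot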
[2] = test system: Human papillomavirus type 1a E7 protein (residues 1-88); experiment: HPV1a E7 small-molecule binders, primary screen, biochemical, small-molecule microarray, residues 1-88, 635 nm (AID 1129); conditions: small-molecule microarray binding, fluorescence 635 nm; higher = more signal
[3] = target: Focal adhesion kinase 1 (Homo sapiens) (UniProt Q05397); experiment: small-molecule microarray binders of FAK, primary screen, biochemical, 635/667 nm fluorescence, BSA, DTT (AID 1130); conditions: PTK2 binding, 635 nm fluorescence, higher = more signal;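 also: composite of spot emission at 667 nm and signal to noise over triplicate slides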
Focal adhesion kinase 1 (Homo sapiens), sequence (Q05397 whole entry, looked up): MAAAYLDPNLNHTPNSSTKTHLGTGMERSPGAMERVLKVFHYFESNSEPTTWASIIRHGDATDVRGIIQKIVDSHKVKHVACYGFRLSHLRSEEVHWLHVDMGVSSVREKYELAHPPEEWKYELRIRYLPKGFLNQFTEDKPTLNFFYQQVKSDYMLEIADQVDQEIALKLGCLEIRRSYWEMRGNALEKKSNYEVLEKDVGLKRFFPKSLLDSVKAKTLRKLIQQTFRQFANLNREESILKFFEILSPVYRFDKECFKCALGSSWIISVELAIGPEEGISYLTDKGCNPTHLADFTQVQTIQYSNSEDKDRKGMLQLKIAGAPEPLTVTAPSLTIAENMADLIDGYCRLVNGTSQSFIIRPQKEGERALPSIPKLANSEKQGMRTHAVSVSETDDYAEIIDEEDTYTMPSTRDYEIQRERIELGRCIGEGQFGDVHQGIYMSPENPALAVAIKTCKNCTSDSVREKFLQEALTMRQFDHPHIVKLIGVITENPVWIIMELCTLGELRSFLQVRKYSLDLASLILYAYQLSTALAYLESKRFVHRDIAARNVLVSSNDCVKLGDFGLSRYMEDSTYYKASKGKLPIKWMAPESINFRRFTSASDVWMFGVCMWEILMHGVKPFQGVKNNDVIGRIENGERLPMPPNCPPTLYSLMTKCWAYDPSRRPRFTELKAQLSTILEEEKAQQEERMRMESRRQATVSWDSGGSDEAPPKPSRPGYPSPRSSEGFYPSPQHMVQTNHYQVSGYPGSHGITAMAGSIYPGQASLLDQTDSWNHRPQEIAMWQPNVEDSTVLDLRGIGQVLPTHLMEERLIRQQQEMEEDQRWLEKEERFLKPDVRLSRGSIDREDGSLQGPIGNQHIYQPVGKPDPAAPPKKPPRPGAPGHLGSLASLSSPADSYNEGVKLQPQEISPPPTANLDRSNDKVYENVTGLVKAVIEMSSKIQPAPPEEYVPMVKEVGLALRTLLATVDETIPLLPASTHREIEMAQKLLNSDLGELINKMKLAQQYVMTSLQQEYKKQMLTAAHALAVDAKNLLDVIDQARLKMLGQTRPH

[4] = test system: Fibrinogen (Alexa647-labelled); experiment: fibrinogen binders on compound microarrays, profiling panel, artefact control for SMM control-protein annotation, biochemical, small-molecule microarray, 635/667 nm fluorescence (AID 1131); conditions: fibrinogen-A647 binding fluorescence, higher = more signal;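 also: z-score merges 667 nm fluorescence with per-spot signal-to-noise over triplicate slides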
[5] = target: Follistatin (Homo sapiens) (UniProt P19883); experiment: follistatin binders on small-molecule microarrays, primary screen, biochemical, small-molecule microarray, 635/667 nm fluorescence (AID 1132); conditions: FST binding, 635 nm fluorescence, higher = more signal
Follistatin (Homo sapiens), sequence (P19883 whole entry, looked up): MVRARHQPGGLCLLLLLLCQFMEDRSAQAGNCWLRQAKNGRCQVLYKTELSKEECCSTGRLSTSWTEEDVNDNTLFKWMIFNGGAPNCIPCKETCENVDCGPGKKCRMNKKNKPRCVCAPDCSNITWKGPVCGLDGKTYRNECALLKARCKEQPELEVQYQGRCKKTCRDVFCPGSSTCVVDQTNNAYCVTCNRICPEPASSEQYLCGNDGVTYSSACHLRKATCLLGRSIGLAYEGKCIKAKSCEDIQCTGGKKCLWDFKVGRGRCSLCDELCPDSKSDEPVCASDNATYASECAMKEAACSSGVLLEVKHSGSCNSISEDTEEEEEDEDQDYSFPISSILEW

[6] = target: Fibroblast growth factor 2 (Homo sapiens) (UniProt P09038); experiment: FGF2 binders on small-molecule microarrays, primary screen, biochemical, small-molecule microarray, 635/667 nm fluorescence (AID 1133); conditions: small-molecule microarray binding, FGF2, fluorescence 635/667; higher = more signal
Fibroblast growth factor 2 (Homo sapiens), sequence (P09038 whole entry, looked up): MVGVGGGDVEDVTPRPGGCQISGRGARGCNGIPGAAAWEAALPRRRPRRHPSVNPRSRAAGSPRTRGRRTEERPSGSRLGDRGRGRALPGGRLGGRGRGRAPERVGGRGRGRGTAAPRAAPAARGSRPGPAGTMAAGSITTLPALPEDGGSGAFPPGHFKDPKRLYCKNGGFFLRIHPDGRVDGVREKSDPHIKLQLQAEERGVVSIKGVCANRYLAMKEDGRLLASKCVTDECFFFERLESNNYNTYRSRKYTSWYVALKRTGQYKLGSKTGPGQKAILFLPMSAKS

[7] = mitochondrial membrane potential change in A549 cells, profiling panel, cell-based, JC-1 fluorescence, basal, 24 h, 100 nL (AID 1138); conditions: higher = more signal;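 also: A549 lung adenocarcinoma cells under basal conditions with no added stimulus; test concentration not given here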
[8] = test system: Lefty1; experiment: Lefty1 binders on small-molecule microarrays, primary screen, biochemical, small-molecule microarray, 635/667 nm fluorescence (AID 1139); conditions: small-molecule microarray binding, fluorescence 635/667; higher = more signal
[9] = test system: wheat germ agglutinin (Triticum aestivum), Alexa647-labelled; experiment: wheat germ agglutinin binders on compound microarrays, profiling panel, artefact control for SMM control-protein annotation, biochemical, small-molecule microarray, 635/667 nm fluorescence (AID 1140); conditions: WGA-A647 binding, 635 nm fluorescence, higher = more signal;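 also: score merges 667 nm feature emission with signal to noise over triplicate slides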
[10] = target: Luciferin 4-monooxygenase (Photinus pyralis) (UniProt P08659); experiment: firefly luciferase enzyme inhibitors, primary screen, biochemical, luminescence, purified enzyme, 2006 set (AID 1141); conditions: SteadyGlo luminescence, 30 min, higher = more signal, called active from +8 up or from −8 down;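 also: cell-free assay with purified firefly luciferase at 100 ng per well in PBS; test concentration not given here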
Luciferin 4-monooxygenase (Photinus pyralis), sequence (P08659 whole entry, looked up): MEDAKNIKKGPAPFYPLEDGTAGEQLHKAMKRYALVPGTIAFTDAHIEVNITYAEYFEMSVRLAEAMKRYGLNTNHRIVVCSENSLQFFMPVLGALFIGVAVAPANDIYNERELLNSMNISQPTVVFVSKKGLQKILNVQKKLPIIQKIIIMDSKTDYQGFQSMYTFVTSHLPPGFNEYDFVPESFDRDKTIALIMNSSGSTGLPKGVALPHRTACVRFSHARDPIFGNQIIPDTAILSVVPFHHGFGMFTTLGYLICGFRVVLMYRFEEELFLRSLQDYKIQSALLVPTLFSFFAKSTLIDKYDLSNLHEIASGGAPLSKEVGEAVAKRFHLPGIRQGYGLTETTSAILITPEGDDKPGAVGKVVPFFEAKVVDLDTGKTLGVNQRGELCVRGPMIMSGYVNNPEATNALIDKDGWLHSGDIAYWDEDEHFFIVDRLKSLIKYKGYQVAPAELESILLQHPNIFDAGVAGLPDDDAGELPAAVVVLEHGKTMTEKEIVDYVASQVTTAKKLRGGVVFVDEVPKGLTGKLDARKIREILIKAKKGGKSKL

[11] = test system: Wnt5a (protein binding on small-molecule microarray); experiment: Wnt5a binders on small-molecule microarray, primary screen, biophysical, 635/667 nm fluorescence (AID 1142); conditions: 635 nm fluorescence, higher = more signal;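 also: fluorescence read at 667 nm with signal to noise per printed feature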
[12] = cell viability in Huh7 cells, primary screen, cytotoxicity control for HCV replication inhibitor project, CellTiter-Glo luminescence, basal, 48 h (AID 1143); conditions: Huh7 HCV replicon, higher = more signal, called active from +8 up or from −8 down;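 also: Huh7 hepatoma cells carrying a hepatitis C replication reporter with no stimulus; test concentration not given here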
[13] = P. aeruginosa biofilm formation inhibitors, primary screen, PAO1 strain, BacTiter-Glo luminescence, LB-PBS (AID 1144); conditions: 12 h, higher = more signal
[14] = CREB reporter modulators without forskolin, primary screen, cell-based, PC12, CRE-LacZ reporter, unstimulated (AID 1145); conditions: no forskolin, luminescence, 4.5 h, higher = more signal, called active from +8 up or from −8 down
[15] = CREB reporter modulators under forskolin, primary screen, cell-based, PC12, CRE-LacZ reporter, forskolin-stimulated (AID 1146); conditions: luminescence, 4.5 h, higher = more signal, called active from +8 up or from −8 down;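 also: PC12 cells with 6xCRE LacZ reporter stimulated by forskolin 10 µM; beta-galactosidase reporter signal reflecting CREB driven transcription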
[16] = target: Streptavidin (Streptomyces avidinii) (UniProt P22629); experiment: streptavidin binders on small-molecule microarray, primary screen, artefact control for SMM compound annotation, biophysical, 635/667 nm fluorescence (AID 1147); conditions: streptavidin binding, higher = more signal;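 also: signal reflects streptavidin binding to arrayed compounds as a control protein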
Streptavidin (Streptomyces avidinii), sequence (P22629 whole entry, looked up): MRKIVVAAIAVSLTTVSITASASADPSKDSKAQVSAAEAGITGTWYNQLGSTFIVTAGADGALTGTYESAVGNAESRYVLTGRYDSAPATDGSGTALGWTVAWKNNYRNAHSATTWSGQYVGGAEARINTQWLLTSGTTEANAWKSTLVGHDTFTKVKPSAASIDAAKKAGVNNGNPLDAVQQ

[17] = small-molecule binders of probe aInhba, primary screen, biochemical, small-molecule microarray, 635/667 nm fluorescence (AID 1148); conditions: higher = more signal;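 also: score merges 667nm spot fluorescence with signal-to-noise for antibody binding to printed compounds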
[18] = target: Torsin-1A (Homo sapiens) (UniProt O14656); experiment: torsin A binders from cell lysate, primary screen, small-molecule microarray, wild-type, 635/667 nm (AID 1149); conditions: COS7 hTOR1A-WT lysate, 635 nm fluorescence, higher = more signal
Torsin-1A (Homo sapiens), sequence (O14656 whole entry, looked up): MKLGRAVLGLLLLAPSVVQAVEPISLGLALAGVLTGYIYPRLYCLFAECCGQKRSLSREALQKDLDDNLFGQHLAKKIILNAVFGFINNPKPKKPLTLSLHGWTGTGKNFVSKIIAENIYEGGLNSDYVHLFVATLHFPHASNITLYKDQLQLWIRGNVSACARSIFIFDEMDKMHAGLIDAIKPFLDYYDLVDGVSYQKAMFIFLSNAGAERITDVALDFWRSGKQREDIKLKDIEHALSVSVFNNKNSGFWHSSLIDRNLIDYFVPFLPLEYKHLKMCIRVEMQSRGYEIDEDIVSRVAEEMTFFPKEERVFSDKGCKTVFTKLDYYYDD

[19] = target: Torsin-1A (Homo sapiens) (UniProt O14656); experiment: small-molecule binders of mutant TOR1A in lysate, primary screen, cell lysate, small-molecule microarray, COS7 lysate, 635/667 nm fluorescence (AID 1150); conditions: COS7 hTOR1A mutant lysate, 635 nm fluorescence, higher = more signal;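 also: score pools 667 nm emission and signal to noise measuring lysate protein binding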
[20] = test system: Sonic hedgehog protein (Shh); experiment: small-molecule binders of Shh protein, primary screen, biochemical, small-molecule microarray, 635/667 nm fluorescence (AID 1151); conditions: small-molecule microarray binding, 635 nm fluorescence; higher = more signal;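 also: Shh protein binding to compounds spotted on small-molecule microarray slides; score combines spot fluorescence intensity with signal-to-noise across triplicate slides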

Compound | composite z-score [1] | composite z-score [2] | composite z-score [3] | composite z-score [4] | composite z-score [5] | composite z-score [6] | z-score [7] | composite z-score [8] | composite z-score [9] | z-score [10] | composite z-score [11] | z-score [12] | z-score [13] | z-score [14] | z-score [15] | composite z-score [16] | composite z-score [17] | composite z-score [18] | composite z-score [19] | composite z-score [20]
C=CCNC(=O)[C@@H]1[C@H]2C(=O)O[C@H](c3ccccc3)[C@H](c3ccccc3)N2[C@H](c2ccc(OCCO)cc2)[C@@]12C(=O)N(C(=O)OCCOC)c1ccc(C#CCC(C(=O)OC)C(=O)OC)cc12 | 1.67 | 1.16 | 1.31 | 0.603 | 1.24 | 1.48 | -1.18 | 0.991 | 1.05 | -0.262 (inactive) | 0.486 | -2.47 (inactive) | 0.975 (inactive) | 0.208 (inactive) | -0.208 (inactive) | 0.386 | 0.322 | 0.126 | 0.681 | 1.09
COc1ccc([Si](C)(C)[C@@H]2[C@@H](CC(=O)N3CCC[C@H]3CO)O[C@]3(C(=O)N(Cc4cccc(I)c4)c4ccccc43)[C@H]2C)cc1 | 2.04 | 0.781 | -0.204 | 0.591 | 1.39 | 1.76 | -0.77 | 1.64 | 0.481 | -0.368 (inactive) | 0.557 | -4.27 (inactive) | 0.452 (inactive) | 0.12 (inactive) | -0.845 (inactive) | 0.168 | -0.0582 | 1.36 | 0.789 | 2.14
COc1cc(OC)c(C(O)C2C=CC3C(=O)NC(=O)C3N2Nc2ccccn2)cc1Br (stereo not given) | 2.02 | 0.683 | 0.124 | 0.368 | 0.573 | 0.562 | 0.0938 | 0.483 | 0.0687 | -1.36 (inactive) | 0.364 | 0.996 (inactive) | -0.874 (inactive) | -0.326 (inactive) | -0.527 (inactive) | -0.118 | -0.0791 | -0.105 | 0.197 | 0.754
COC(=O)c1c(CC[C@@H](CO)NC(=O)NCCc2c[nH]c3ccccc23)oc(C(=O)Cc2ccccc2)c1C(=O)OC | 0.108 | 0.27 | 0.131 | 0.273 | 0.368 | 0.251 | -0.364 | 0.456 | 0.0707 | 0.521 (inactive) | -0.229 | -0.195 (inactive) | 0.604 (inactive) | 1.37 (inactive) | -0.713 (inactive) | -0.322 | -0.188 | 0.207 | 0.0487 | 0.0213
COC(=O)C(CC#Cc1ccc2c(c1)[C@]1(C(=O)N2)[C@H](c2ccccc2OCCO)N2[C@H](c3ccccc3)[C@H](c3ccccc3)OC(=O)[C@H]2[C@@H]1C(=O)O)C(=O)OC | 1.94 | 1.16 | 0.411 | 0.765 | 0.206 | 0.36 | 0.621 | 0.284 | 0.702 | -2.37 (inactive) | 0.231 | -0.323 (inactive) | -0.367 (inactive) | -0.375 (inactive) | 1.86 (inactive) | 0.517 | 0.29 | 0.19 | 1.14 | 0.279
CC(=CC1CCCCC1)[C@@H](NC(=O)c1cccnc1)c1ccc(-c2ccccc2)cc1 | 0.219 | 0.242 | -0.0341 | 0.0017 | -0.0317 | -0.741 | -0.637 | -0.496 | 0.495 | 0.722 (inactive) | -0.444 | -2.65 (inactive) | 0.477 (inactive) | 1.34 (inactive) | 1.24 (inactive) | 0.0816 | -0.0986 | -0.77 | -0.278 | -0.683
COc1cc2c(cc1O)C(c1cccs1)N(Cc1ccc([N+](=O)[O-])o1)CC2 (stereo not given) | 0.737 | 0.182 | 0.215 | 0.979 | 0.257 | 0.478 | 2.32 | -0.795 | 0.839 | -2.26 (inactive) | 0.207 | -1.37 (inactive) | -0.371 (inactive) | 0.209 (inactive) | -0.543 (inactive) | 1.32 | 0.167 | 0.426 | -0.155 | -0.951
[N-]=[N+]=Nc1ccccc1C[C@]1(C(=O)N2CCCCC2)COC(c2ccc(OCCCO)cc2)=N1 | 1.33 | 1.15 | 0.65 | 1.01 | 0.601 | -0.0446 | 0.124 | 0.308 | 0.523 | -6.97 (inactive) | 0.427 | -4.35 (inactive) | 1.38 (inactive) | 1.01 (inactive) | -0.57 (inactive) | 1.22 | 0.0108 | 0.552 | 0.742 | -0.385
CN(C)CCCCNC(=O)[C@@H]1C[C@@H]2C(=O)N[C@@H](CCCCN)C(=O)N2[C@@H]1c1ccc(O)cc1 | 0.253 | -0.0102 | -0.0748 | 0.223 | 1.34 | 1.68 | -1.38 | 0.896 | 0.857 | -0.0213 (inactive) | 0.0291 | -0.151 (inactive) | -0.0779 (inactive) | 0.281 (inactive) | -0.773 (inactive) | 0.98 | -0.0403 | 0.584 | 0.435 | 1.23
CCCC[C@@H]1C[C@H]1[C@@H](NC(=O)c1cccnc1)c1ccc(Cl)cc1 | -1.38 | -2.87 | -0.518 | -2.97 | -2.16 | -2.46 | 0.66 | -2.59 | -1.72 | 0.928 (inactive) | -0.769 | -1.25 (inactive) | -0.128 (inactive) | -0.368 (inactive) | 0.834 (inactive) | -1.44 | -0.335 | -1.57 | -0.419 | -1.35
